Assay results from PubChem BioAssay AID1159580 (chemical genetic matrix, 2015).
Hit rate of the full screen: of about 5,500 compounds, about 2,000 (36%) were called active. Roughly 18% stayed inconclusive and do not appear here. No stated cut-off is given here; in the data, active means normalized growth mostly below about 0.91 (no sharp cut-off); inconclusive means no clear call, values can overlap the other calls; inactive means mostly above about 0.92. This is one part of the list.

Test: chemical genetic growth profiling, strain panel (AID 1159580);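 further: tested at 20 µM; growth read once vehicle control cultures reached saturation at 30 °C; 1 = growth at the plate median or of vehicle wells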
Conditions: growth OD

Measured: normalized growth

CN1CCOC(c2ccccc2)c2ccccc2C1 (configuration not stated)
inactive: S. cerevisiae deletion strains, locus YJR075W, strain HOC1, stronger effect = lower value 0.992 | S. cerevisiae deletion strains, locus YKL009W, strain mrt4, stronger effect = lower value 0.956 | S. cerevisiae deletion strains, locus YKL068W, stronger effect = lower value 1.01 | S. cerevisiae deletion strains, locus YKL085W, strain MDH1 (second series), stronger effect = lower value 0.996 | S. cerevisiae deletion strains, locus YKL085W, strain MDH1, stronger effect = lower value 0.996 | S. cerevisiae deletion strains, locus YKL160W, strain elf1, stronger effect = lower value 0.993 | S. cerevisiae deletion strains, locus YKL190W, strain CNB1, stronger effect = lower value 1 | S. cerevisiae deletion strains, locus YKR001C, strain vps1, stronger effect = lower value 1.03 | S. cerevisiae deletion strains, locus YKR026C, strain gcn3, stronger effect = lower value 0.978 | S. cerevisiae deletion strains, locus YKR091W, strain srl3, stronger effect = lower value 0.984 | S. cerevisiae deletion strains, locus YLL001W, strain dnm1, stronger effect = lower value 0.976 | S. cerevisiae deletion strains, locus YLL026W, stronger effect = lower value 0.99 | S. cerevisiae deletion strains, locus YLL041C, strain sdh2, stronger effect = lower value 0.983 | S. cerevisiae deletion strains, locus YLR027C, strain aat2, stronger effect = lower value 1 | S. cerevisiae deletion strains, locus YLR039C, strain RIC1, stronger effect = lower value 1.01 | S. cerevisiae deletion strains, locus YLR058C, strain SHM2, stronger effect = lower value 1 | S. cerevisiae deletion strains, locus YLR102C, strain apc9, stronger effect = lower value 1.02 | S. cerevisiae deletion strains, locus YLR113W, strain HOG1, stronger effect = lower value 0.997 | S. cerevisiae deletion strains, locus YLR221C, strain rsa3, stronger effect = lower value 0.983 | S. cerevisiae deletion strains, locus YLR258W, strain gsy2, stronger effect = lower value 0.948 | S. cerevisiae deletion strains, locus YLR262C, strain YPT6 (second series), stronger effect = lower value 0.955 | S. cerevisiae deletion strains, locus YLR262C, strain YPT6, stronger effect = lower value 1.02 | S. cerevisiae deletion strains, locus YLR268W, strain sec22, stronger effect = lower value 1.07 | S. cerevisiae deletion strains, locus YLR320W, strain mms22, stronger effect = lower value 0.975 | S. cerevisiae deletion strains, locus YLR330W, strain CHS5, stronger effect = lower value 1.01 | S. cerevisiae deletion strains, locus YLR342W, strain FKS1 (second series), stronger effect = lower value 1.01 | S. cerevisiae deletion strains, locus YLR342W, strain FKS1, stronger effect = lower value 0.982 | S. cerevisiae deletion strains, locus YLR357W, strain rsc2, stronger effect = lower value 0.954 | S. cerevisiae deletion strains, locus YLR370C, strain arc18, stronger effect = lower value 0.982 | S. cerevisiae deletion strains, locus YLR371W, strain rom2, stronger effect = lower value 1.04 | S. cerevisiae deletion strains, locus YLR384C, strain iki3, stronger effect = lower value 0.979 | S. cerevisiae deletion strains, locus YLR418C, strain cdc73, stronger effect = lower value 1.05 | S. cerevisiae deletion strains, locus YML016C, strain PPZ1, stronger effect = lower value 0.999 | S. cerevisiae deletion strains, locus YML032C, strain rad52, stronger effect = lower value 1.03 | S. cerevisiae deletion strains, locus YML120C, strain ndi1, stronger effect = lower value 0.995 | S. cerevisiae deletion strains, locus YML124C, strain tub3, stronger effect = lower value 1.02 | S. cerevisiae deletion strains, locus YMR058W, strain fet3, stronger effect = lower value 1.01 | S. cerevisiae deletion strains, locus YMR078C, strain ctf18, stronger effect = lower value 1.01 | S. cerevisiae deletion strains, locus YMR125W, strain sto1, stronger effect = lower value 0.967 | S. cerevisiae deletion strains, locus YMR129W, stronger effect = lower value 0.999 | S. cerevisiae deletion strains, locus YMR205C, strain PFK2, stronger effect = lower value 0.966 | S. cerevisiae deletion strains, locus YMR223W, strain ubp8, stronger effect = lower value 1.01 | S. cerevisiae deletion strains, locus YMR231W, strain pep5, stronger effect = lower value 0.973 | S. cerevisiae deletion strains, locus YMR263W, strain SAP30, stronger effect = lower value 1.02 | S. cerevisiae deletion strains, locus YMR307W, strain GAS1, stronger effect = lower value 1.15 | S. cerevisiae deletion strains, locus YNL067W, strain RPL9B, stronger effect = lower value 1.02 | S. cerevisiae deletion strains, locus YNL071W, strain lat1, stronger effect = lower value 0.951 | S. cerevisiae deletion strains, locus YNL128W, strain TEP1, stronger effect = lower value 1.01 | S. cerevisiae deletion strains, locus YNL153C, strain GIM3, stronger effect = lower value 1.02 | S. cerevisiae deletion strains, locus YNL183C, strain NPR1, stronger effect = lower value 0.945 | S. cerevisiae deletion strains, locus YNL209W, strain ssb2, stronger effect = lower value 0.981 | S. cerevisiae deletion strains, locus YNL233W, strain BNI4, stronger effect = lower value 1.01 | S. cerevisiae deletion strains, locus YNL248C, strain rpa49, stronger effect = lower value 0.954 | S. cerevisiae deletion strains, locus YNL250W, strain rad50, stronger effect = lower value 1.01 | S. cerevisiae deletion strains, locus YNL271C, strain bni1, stronger effect = lower value 1.02 | S. cerevisiae deletion strains, locus YNL298W, strain CLA4, stronger effect = lower value 1.01 | S. cerevisiae deletion strains, locus YNL307C, strain MCK1, stronger effect = lower value 1.02 | S. cerevisiae deletion strains, locus YNL322C, strain KRE1 (second series), stronger effect = lower value 0.958 | S. cerevisiae deletion strains, locus YNL322C, strain KRE1, stronger effect = lower value 0.941 | S. cerevisiae deletion strains, locus YNR049C, strain mso1, stronger effect = lower value 0.968 | S. cerevisiae deletion strains, locus YNR052C, strain pop2, stronger effect = lower value 1.03 | S. cerevisiae deletion strains, locus YOL006C, strain TOP1, stronger effect = lower value 1.07 | S. cerevisiae deletion strains, locus YOL012C, strain htz1 1.34 | S. cerevisiae deletion strains, locus YOL147C, strain pex11, stronger effect = lower value 1.01 | S. cerevisiae deletion strains, locus YOR001W, strain rrp6, stronger effect = lower value 0.99 | S. cerevisiae deletion strains, locus YOR061W, strain CKA2, stronger effect = lower value 1.01 | S. cerevisiae deletion strains, locus YOR069W, strain VPS5, stronger effect = lower value 1 | S. cerevisiae deletion strains, locus YOR070C, strain gyp1, stronger effect = lower value 0.981 | S. cerevisiae deletion strains, locus YOR080W, strain dia2, stronger effect = lower value 0.989 | S. cerevisiae deletion strains, locus YOR083W, strain WHI5, stronger effect = lower value 0.971 | S. cerevisiae deletion strains, locus YOR106W, strain vam3, stronger effect = lower value 0.963 | S. cerevisiae deletion strains, locus YOR136W, strain idh2, stronger effect = lower value 1.01 | S. cerevisiae deletion strains, locus YOR144C, strain elg1, stronger effect = lower value 1.02 | S. cerevisiae deletion strains, locus YOR184W, strain ser1, stronger effect = lower value 1.02 | S. cerevisiae deletion strains, locus YOR231W, strain MKK1, stronger effect = lower value 0.995 | S. cerevisiae deletion strains, locus YOR265W, strain rbl2, stronger effect = lower value 0.985 | S. cerevisiae deletion strains, locus YOR270C, strain vph1, stronger effect = lower value 0.917 | S. cerevisiae deletion strains, locus YOR290C, strain snf2, stronger effect = lower value 0.966 | S. cerevisiae deletion strains, locus YOR316C, strain cot1, stronger effect = lower value 1.02 | S. cerevisiae deletion strains, locus YPL051W, strain arl3, stronger effect = lower value 0.995 | S. cerevisiae deletion strains, locus YPL055C, strain LGE1, stronger effect = lower value 1 | S. cerevisiae deletion strains, locus YPL078C, strain atp4, stronger effect = lower value 0.979 | S. cerevisiae deletion strains, locus YPL106C, strain sse1, stronger effect = lower value 0.921 | S. cerevisiae deletion strains, locus YPL240C, strain hsp82, stronger effect = lower value 0.969 | S. cerevisiae deletion strains, locus YPL241C, strain CIN2, stronger effect = lower value 1.01 | S. cerevisiae deletion strains, locus YPL256C, strain CLN2, stronger effect = lower value 0.997 | S. cerevisiae deletion strains, locus YPR119W, strain clb2, stronger effect = lower value 1.01 | S. cerevisiae deletion strains, locus YPR141C, strain kar3, stronger effect = lower value 1.01 | S. cerevisiae deletion strains, locus YPR163C, strain tif3, stronger effect = lower value 1.03 | S. cerevisiae deletion strains, locus YPR167C, strain met16, stronger effect = lower value 1.02 | S. cerevisiae deletion strains, strain wtn01, stronger effect = lower value 1.02 | S. cerevisiae strains, strain wild type, stronger effect = lower value 1.01
